Rows were chosen to be rich in hits. Some 1.4% of all compounds tested hit in one or more screens of this group.
HSV replic up = enhancers of HSV replication in host cells, fold increase, host cell viability. 220,000 compounds, 0.005% hits. AID 1956, 2009. maximum fold increase. HSV replication augmentation in cells; in the data active means maximum fold increase above about 1.5; tested in PC3 cells
Yeast superoxide = reduction of superoxide in aged yeast, primary screen, HTS; S. cerevisiae aged cells, superoxide DHE fluorescence; stronger effect = lower value; superoxide response (% of plate mean), % at 10 µM; 330,000 compounds, 0.18% hits; AID 2690, 2010;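 active means superoxide response under a set limit, about three screen SD below normal, cut at about 65% in these data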;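 further: yeast aged for seven days with compound at 30 °C before DHE staining; 100% = average MFI of all compound-treated wells on the plate with controls excluded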
H9c2 protect = cardioprotection against H2O2-induced cell death, primary screen, uHTS, H9c2 cells, ATPLite luminescence | AID 588492, 2011 | H9c2 cardiomyocytes, H2O2 injury protection, 2 h | protection from H2O2 cell death, % at 20 µM | 360,000 compounds, 0.63% hits;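 active means compounds giving at least 50% protection of heart cells from peroxide-induced death in the single-dose screen, raw or plate-pattern-corrected value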;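 further: 0% = DMSO wells with peroxide and 100% = DMSO wells without peroxide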
MIN6 prolif-1 = inducers of MIN6 beta-cell proliferation, primary screen, ATP luminescence, uHTS | MIN6 cells proliferation, ATPlite luminescence, 48 h; cells starved in 0.2% serum; 100% = growth in 10% serum | AID 2380, 2010 | proliferation, % at 10 µM | 330,000 compounds, 0.29% hits;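 active means compounds whose signal lies at least 3.5 SD above the mean of all wells on their plate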;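 further: 0% = DMSO-treated cells in low-serum medium and 100% = 10% serum control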
pCIP destab = p/CIP-EGFP fusion destabilizers, primary screen, fluorescence, F442A cells. Q05BA5. 16 h. decrease of EGFP signal, % at 10 µM. 290,000 compounds, 0.01% hits;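 active means EGFP signal decrease of at least 30% at 10 µM or well 3 SD below plate mean, unless failing retest; inactive means the rest, including hits failing retest or dose response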
Target sequence (Q05BA5 1-1403): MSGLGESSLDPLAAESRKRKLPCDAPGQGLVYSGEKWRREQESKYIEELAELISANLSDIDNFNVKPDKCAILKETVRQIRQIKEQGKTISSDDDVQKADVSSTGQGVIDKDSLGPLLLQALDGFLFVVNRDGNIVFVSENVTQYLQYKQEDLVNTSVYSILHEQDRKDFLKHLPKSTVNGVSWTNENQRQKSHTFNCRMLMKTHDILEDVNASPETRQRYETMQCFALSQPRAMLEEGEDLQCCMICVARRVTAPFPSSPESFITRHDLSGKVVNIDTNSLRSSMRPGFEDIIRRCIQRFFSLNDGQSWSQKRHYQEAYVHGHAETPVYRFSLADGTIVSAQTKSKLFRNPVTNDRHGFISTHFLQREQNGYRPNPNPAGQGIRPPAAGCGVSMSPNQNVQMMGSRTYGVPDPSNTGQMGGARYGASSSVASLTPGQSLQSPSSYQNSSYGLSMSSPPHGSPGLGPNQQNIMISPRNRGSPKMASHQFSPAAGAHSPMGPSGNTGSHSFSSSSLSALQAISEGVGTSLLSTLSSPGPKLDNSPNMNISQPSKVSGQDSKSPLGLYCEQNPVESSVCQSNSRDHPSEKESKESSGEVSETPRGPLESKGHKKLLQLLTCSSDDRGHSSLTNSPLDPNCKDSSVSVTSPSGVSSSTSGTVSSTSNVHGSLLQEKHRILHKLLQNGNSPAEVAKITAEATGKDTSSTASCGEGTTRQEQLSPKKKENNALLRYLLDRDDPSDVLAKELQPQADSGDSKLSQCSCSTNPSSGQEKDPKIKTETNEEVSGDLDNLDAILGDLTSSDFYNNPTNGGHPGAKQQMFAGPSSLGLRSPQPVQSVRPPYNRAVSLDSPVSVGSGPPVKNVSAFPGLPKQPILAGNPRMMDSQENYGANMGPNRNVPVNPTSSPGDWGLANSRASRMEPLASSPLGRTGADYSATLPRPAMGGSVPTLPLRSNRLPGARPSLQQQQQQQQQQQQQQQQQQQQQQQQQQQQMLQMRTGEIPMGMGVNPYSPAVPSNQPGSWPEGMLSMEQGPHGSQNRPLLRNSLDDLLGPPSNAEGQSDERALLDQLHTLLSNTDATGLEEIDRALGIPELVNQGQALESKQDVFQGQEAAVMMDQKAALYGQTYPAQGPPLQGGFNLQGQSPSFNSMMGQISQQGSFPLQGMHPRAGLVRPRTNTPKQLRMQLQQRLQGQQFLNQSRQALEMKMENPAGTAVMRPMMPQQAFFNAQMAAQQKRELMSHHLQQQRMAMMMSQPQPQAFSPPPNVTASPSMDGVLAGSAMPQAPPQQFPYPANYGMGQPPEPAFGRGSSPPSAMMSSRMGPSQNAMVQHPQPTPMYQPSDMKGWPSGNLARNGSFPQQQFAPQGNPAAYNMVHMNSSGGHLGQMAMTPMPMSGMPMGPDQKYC
V-ATPase pH = regulators of yeast V-ATPase proton pumping, primary screen, pHLuorin cytosolic pH fluorescence | S. cerevisiae | 350,000 compounds, 0.37% hits | response, % at 10 µM; in the data active means response mostly above about 7.3%, no sharp cut-off; inactive means mostly below about 5.4%; further: actives read high
MIN6 prolif-2 = inducers of beta-cell proliferation in MIN6, confirmation, MIN6 cells, mouse; shares compounds with MIN6 prolif-1; ATPlite luminescence, 48 h; cells kept in 0.2% serum; scaled between 0.2% and 10% serum; proliferation increase, % at 50 µM; 920 tested, under 10 active;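 active means proliferation increase above 40% at any of the four tested concentrations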
Superoxide pick = superoxide lowering in aged yeast cells, confirmation, cherry picked compounds; shares compounds with Yeast superoxide; S. cerevisiae aging, superoxide DHE fluorescence; stronger effect = lower value; superoxide response (% of plate), % at 10 µM; 850 compounds, 1% hits; AID 434994, 2010;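 active means superoxide signal below 65% of the plate average of sample wells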;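 further: cells aged with compound for 7 days at 30 degrees C before staining; 100% equals mean DHE fluorescence of all compound wells on the plate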
DHE fluor count = DHE quenching or ROS scavenging interference in aged yeast, artefact control for yeast caloric restriction mimetic project, S. cerevisiae BY4741, flow cytometry; 850 tested, under 10 active; AID 435000, 2010; fluorescence response, % at 10 µM; shares compounds with Yeast superoxide; DHE fluorescence; stronger effect = lower value;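 active means fluorescence response below 15%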;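 further: percent of the mean fluorescence averaged over all compound wells on the plate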
Active calls of the source: *; i = inactive; / = not tested or not shown.

SMILES	HSV replic up	Yeast superoxide	H9c2 protect	MIN6 prolif-1	pCIP destab	V-ATPase pH	MIN6 prolif-2	others
CC1(C)C/C(=N\NC(=S)Nc2ccccc2F)c2cc(O)ccc2O1	i	130	3	-3	-6	-3	/
CCOc1ccc(OCc2ccc(C(=O)NCc3ccncc3)o2)cc1	i	114	-6	4.9*	0	-1	-5
CCC(Oc1ccc(Br)cc1)C(=O)N1CCN(c2ncccn2)CC1 (configuration not stated)	/	98	-4	4	3	2	/
O=C(c1ccccc1)N1CCN(c2ccccc2F)CC1	i	98	0	2	-13	-2	/	Superoxide pick=119;DHE fluor count=99
CCC(=O)N1CCCC(C)(C(=O)NS(=O)(=O)c2ccccc2Cl)C1 (configuration not stated)	/	/	-2	/	/	/	/
CCOC(=O)C1C(=O)CC(C)(O)C(C(=O)OCC)C1c1ccc(N(CC)CC)cc1 (configuration not stated)	i	104	12	5.1*	-15	0	-1
O=C(CCNS(=O)(=O)c1ccccc1)N1CCN(c2ccccc2F)CC1	/	103	0	0	-2	0	/
Cc1ccc(NC(=O)CN(c2ccccc2F)S(C)(=O)=O)cc1	i	113	0	5.1*	-4	-1	0
COc1ccc(N2CCN(C(=O)c3ccc(C)c(Cl)c3)CC2)cc1	i	83	-2	-1	-8	1	/	Superoxide pick=94;DHE fluor count=99
Cc1occc1C(=O)N1CCC2(CCCN(Cc3ccc(F)c(F)c3)C2)C1 (configuration not stated)	/	99	-6	3	-8	1	/
Clc1ccc(-c2cnc3ccccc3n2)cc1	i	102	-5	5.4*	3	-3	-1
N#C/C(=C1\CCCN1)c1nc2ccccc2c(=O)[nH]1	i	87	74*	-2	-2	-2	/
COC(=O)COc1ccc2oc(=O)cc(-c3cc4cccc(OC)c4o3)c2c1	/	116	6	-2	-3	0	/
COc1ccc(-c2cn[nH]c2-c2ccc(OC)cc2O)cc1	/	105	-7	9.3*	-7	-2	-6
FC(F)Sc1nnc(-c2cccs2)n1-c1ccccc1	i	119	5	9.6*	-7	1	5
CCOC(=O)CSc1nnc(-c2cc(OC)c(OC)c(OC)c2)o1	i	100	0	-1	-10	-1	/	Superoxide pick=94;DHE fluor count=98
CCOC(=O)C1=CCN(S(=O)(=O)c2ccccc2C)C1c1ccc(Cl)cc1 (configuration not stated)	/	/	0	/	/	/	/
Cc1ccc(C(C)C)c(OCc2ccc(C(=O)N/N=C/c3ccc(C(=O)O)cc3)cc2)c1	i	106	1	-5	-8	-5	/
Cc1ccc(NC(=O)CSc2ccc(-c3ccccn3)nn2)cc1F	/	113	46	-6	-3	-3	/	Superoxide pick=110;DHE fluor count=98
O=C(COC(=O)c1cc(S(=O)(=O)N2CCOCC2)c(Cl)cc1Cl)c1ccc[nH]1	/	81	0	-8	/	-1	/
Cc1c(C(=O)O)oc2ccc(S(=O)(=O)NCc3ccc(F)cc3)cc12	i	75	-2	-1	-6	0	/
Cc1csc(Nc2ccccc2C(F)(F)F)n1	i	64*	-19	-2	1	0	/	Superoxide pick=108;DHE fluor count=101
CC(C)c1ccc(NC(=O)C2=CC=CN3CCS(=O)(=O)N=C23)cc1	/	/	-9	-3	/	5	/
Cc1nnsc1C(=O)NNS(=O)(=O)c1cc(C(F)(F)F)cc(C(F)(F)F)c1	i	59*	1	-2	-10	-2	/	Superoxide pick=96;DHE fluor count=96
O=C(Nc1ccc(F)cc1)C(=O)c1c(O)[nH]c2ccc([N+](=O)[O-])cc12	i	64*	1	-1	7	-3	/	Superoxide pick=87;DHE fluor count=101
SMILES	HSV replic up	Yeast superoxide	H9c2 protect	MIN6 prolif-1	pCIP destab	V-ATPase pH	MIN6 prolif-2	others
CSc1ncc(Cl)c(C(=O)Nc2c(C)cccc2C)n1	/	106	2	0	3	3	/	Superoxide pick=108;DHE fluor count=105
COCCCn1c(=O)/c(=C\c2ccc(OC(F)F)c(OC)c2)s/c1=C(/C#N)C(N)=O	i	99	-2	9.0*	-7	-2	-1
CC1(C(=O)NS(=O)(=O)C2CC2)CCCN(C(=O)c2ccc(F)c(Cl)c2)C1 (configuration not stated)	/	/	-1	/	/	/	/
CCOc1ncccc1C(=O)Nc1ccccc1N1CCOCC1	/	106	-1	-3	/	2	/
CN(CC1CCCO1)S(=O)(=O)c1ccc(C(=O)Nc2nnc(-c3ccccc3)o2)cc1 (configuration not stated)	/	93	15	-4	-12	3	/	Superoxide pick=105;DHE fluor count=123
CCCOc1c(Cl)cc(C(=O)NC)cc1OC	i	95	-2	9.7*	24	2	5
CCN(CC)c1ccc(NC(=O)COC(=O)c2ccc3ccccc3n2)cc1	i	109	-10	-2	-15	3	/
Cc1c(NS(=O)(=O)c2ccccc2)cc(Cl)c(O)c1C	i	142	-4	-6	2	0	/	Superoxide pick=89;DHE fluor count=100
CN(CCc1ccccc1)C(=O)c1cccc(NC(=O)Cc2cccc(NC(=O)C3CCCN(C(=O)c4ccccc4)C3)c2)c1 (configuration not stated)	/	/	-8	/	/	1	/
O=C(O)C1CCCN1S(=O)(=O)c1ccc(F)cc1 (configuration not stated)	/	104	6	-5	-6	3	/	Superoxide pick=96;DHE fluor count=91
C=CCn1c(SCC(=O)NC2CCCCC2)nnc1-c1ccc(OC)cc1	i	57*	1	-1	8	1	/	Superoxide pick=114;DHE fluor count=112
COc1ccccc1-c1nnc(NC(=O)c2ccc(S(=O)(=O)N(C)CC3CCCO3)cc2)o1 (configuration not stated)	/	94	13	0	-11	-3	/	Superoxide pick=94;DHE fluor count=96
CC(C(=O)Nc1ccccc1)N1CCN(c2ccccn2)CC1 (configuration not stated)	/	103	6	-5	5	3	/	Superoxide pick=97;DHE fluor count=98
COc1ccc(S(=O)(=O)N2CCCC2)cc1C(C)C	i	97	-10	3	-12	0	/	Superoxide pick=104;DHE fluor count=89
O=C(Nc1ccc2cn[nH]c2c1)c1c(Cl)cccc1Cl	i	100	-3	-2	2	0	/
O=C1CSC(c2ccc(Cl)cc2)N1Nc1nc(N2CCOCC2)nc(N2CCOCC2)n1 (configuration not stated)	i	95	-6	9.7*	-5	-2	-4

High-throughput results from PubChem BioAssay.
